S1P4 antag: S1P4 receptor antagonists, primary screen, cell-based; Sphingosine 1-phosphate receptor 4 (Homo sapiens), O95977; S1P4-expressing cells, antagonist mode, reporter read-out; inhibition, % at 4.98 µM; 220,000 compounds, 0.26% hits; AID 1510, 2009; in the data active means inhibition above about 29%
Target sequence (O95977 whole entry, looked up): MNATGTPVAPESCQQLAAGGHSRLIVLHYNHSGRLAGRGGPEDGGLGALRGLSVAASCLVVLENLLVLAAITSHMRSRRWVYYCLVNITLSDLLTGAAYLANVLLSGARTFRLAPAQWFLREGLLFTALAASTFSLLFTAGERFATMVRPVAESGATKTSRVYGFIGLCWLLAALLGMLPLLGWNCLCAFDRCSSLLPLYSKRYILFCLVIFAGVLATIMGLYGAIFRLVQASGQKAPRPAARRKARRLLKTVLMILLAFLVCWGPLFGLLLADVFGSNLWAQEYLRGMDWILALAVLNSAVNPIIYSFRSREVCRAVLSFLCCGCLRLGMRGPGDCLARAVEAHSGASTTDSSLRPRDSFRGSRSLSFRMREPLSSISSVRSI
HSF-1 act: HSF-1 activators, primary screen, NIH3T3-HGL cells, MG132 stress, luminescence, single point; NIH3T3-HGL HSF-1 luciferase reporter, 8 h; 100% = twice DMSO control signal; activation, % at 9 µM; 300,000 compounds, 1.7% hits;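 active means mean replicate activation of at least 50% with a set share of replicates each reaching 50%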
Hsp70 activator: Hsp70 transcriptional activators, primary screen, cell-based, HeLa, Hsp70 promoter luciferase, luminescence, 10 µM | HeLa Hsp70 promoter luciferase reporter; scaled: vehicle 0, proteasome-inhibitor control 100% | activation, % at 10 µM | 200,000 compounds, 0.04% hits;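 active means activation above the mean across all tested compounds plus 3 SD, cutoff set per campaign, cut at about 5.5% in these data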
S1P3 antagonist: S1P3 receptor antagonists, primary screen, cell-based. Sphingosine 1-phosphate receptor 3 (Homo sapiens), Q99500. inhibition, % at 4.98 µM. CHO S1P3 NFAT-BLA reporter, FRET fluorescence, antagonist mode. 170,000 compounds, 0.27% hits;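 active means inhibition above the plate cutoff, the mean inhibition of test wells on that plate plus 3 SD, cut at about 28% in these data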;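 further: cells challenged with S1P at its EC80 of 0.8 µM; blue over green emission ratio from cleaved BLA substrate after 4 h stimulation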
Target sequence (Q99500 whole entry, looked up): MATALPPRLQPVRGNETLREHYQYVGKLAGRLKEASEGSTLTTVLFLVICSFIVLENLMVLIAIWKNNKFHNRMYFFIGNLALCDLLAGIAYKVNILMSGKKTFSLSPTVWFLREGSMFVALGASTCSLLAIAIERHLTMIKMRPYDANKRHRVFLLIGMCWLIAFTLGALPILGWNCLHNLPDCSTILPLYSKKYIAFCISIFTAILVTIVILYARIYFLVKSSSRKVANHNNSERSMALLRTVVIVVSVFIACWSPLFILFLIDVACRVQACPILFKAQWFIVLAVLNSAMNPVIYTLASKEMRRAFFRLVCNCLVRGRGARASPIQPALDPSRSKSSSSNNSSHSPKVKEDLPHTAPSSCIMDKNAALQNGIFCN
HSF1 inhib: HSF1 inhibitors in luciferase reporter cells, primary screen, cell-based, NIH3T3, luminescence; NIH3T3-HGL HSE-luciferase, MG132-induced, luminescence 8 h; hits give low values; activity change, negative = inhibition, % at 7.5 µM (by protocol); 300,000 compounds, 0.77% hits;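 active means more than half of replicate wells show activity change below -50%, luminescence cut by over half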;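 further: luciferase reports HSF-1 transcriptional activity via heat shock element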
S1P4 ag: S1P4 receptor agonists, primary screen, cell-based; S1P4-expressing cell line, agonist reporter assay; activation, % at 4.98 µM; 220,000 compounds, 0.35% hits; in the data active means activation above about 11%
Large screens that a line does not name were inactive. Sampled rows, rich in hits. Any-hit rate of the full collection: about 2.9%.

Cc1ccnc(NC(=O)c2cc([N+](=O)[O-])cc([N+](=O)[O-])c2)c1	none
Cc1cccc(C(=O)Nc2ccc(C(=O)/C=C/c3cccnc3)cc2)c1	HSF-1 act 163
CCCN(CCC)C(=S)NC1CC2C=CC1C2 (stereo not given)	HSF-1 act 51.9 (no result: Hsp70 activator)
Clc1ccc(/C=N/Nc2nnc(Cl)c3ccccc23)cc1	HSF-1 act 121 (no result: S1P3 antagonist)
C/C(CC(=O)Nc1c(C)cc(C)cc1C)=N\NC(=O)c1cnccn1	none
CCN1C(=O)c2ccccc2S(=O)c2ccc(C(=O)N3CCCC3)cc21 (stereo not given)	HSF1 inhib -84.9
COc1ccc(OC)c(-n2c(=O)c3ccccc3c3ccccc3c2=O)c1	HSF-1 act 59.3
O=C(Nc1nc2ccc(F)cc2s1)c1ccccn1	HSF-1 act 110
COC(=O)c1ccccc1NC(=O)C1CC(c2ccccc2O)=NO1 (stereo not given)	none
Cc1nc(N(C)C)c2sc(=S)n(-c3ccccc3)c2n1	none
CCCn1c(CN2CCN(C(=O)OCC)CC2)nc2cc([N+](=O)[O-])ccc21	none (no result: S1P4 antag, Hsp70 activator, S1P3 antagonist, S1P4 ag)
CC(=O)c1ccc(NC(=O)CCNC(=O)c2ccccc2Cl)cc1	none (no result: S1P4 antag, Hsp70 activator, S1P3 antagonist, S1P4 ag)
Cc1ccc(/C=N/Nc2nnc(Cl)c3ccccc23)cc1	HSF-1 act 65
Nc1nc(CSC(=S)N2CCCCC2)nc(Nc2ccccc2)n1	HSF1 inhib -81.0
Cc1ccc(O)c(C(=O)c2cnc3c(c2)CN(CCC(C)C)C(=O)N3)c1	HSF-1 act 120
C/C=C1\COC(C(=O)NCc2ccccc2)(C(F)(F)F)C=C1C=C(C)C (stereo not given)	HSF-1 act 152.7 (no result: S1P4 antag, Hsp70 activator, S1P3 antagonist, S1P4 ag)
CCn1ncc(C(=O)Nc2cccc(Cl)c2)c1C	HSF-1 act 62
CCC1CC2CC(NC(C)=O)C1C2 (stereo not given)	none (no result: HSF-1 act, S1P3 antagonist, HSF1 inhib)
COc1ccc(-c2ccc(C#N)c(SCC(=O)Nc3sc4c(c3C#N)CCC4)n2)cc1OC	HSF-1 act 53 (no result: S1P3 antagonist)
COC(=O)/C=C/C(=O)Nc1cccc(C(F)(F)F)c1	HSF-1 act 92.9
Cc1cc(C)n2nc(CC#N)c(C#N)c2n1	none
COc1ccc2[nH]c(C(=O)Nc3ccc(C)c(F)c3)cc2c1	none (no result: Hsp70 activator)
CCOC(=O)Cn1nnnc1C(CC)N(Cc1cc2ccc(C)cc2[nH]c1=O)C1CCCC1 (stereo not given)	HSF-1 act 69
O=C(NC(=S)N(CCc1ccccc1)CCc1ccccc1)c1ccco1	HSF-1 act 68.3
CN1CCN(NC(=O)/C=C/c2ccc(Br)cc2)CC1	HSF-1 act 82.0 (no result: S1P4 antag, Hsp70 activator, S1P3 antagonist, S1P4 ag)
Cc1[nH]n(CCC#N)c(=O)c1CC(=O)N1CCN(c2ccccc2)CC1	HSF1 inhib -53.7
CCOc1ccccc1NS(=O)(=O)c1ccc2c(c1)N(C)CCO2	none (no result: S1P4 antag, Hsp70 activator, S1P3 antagonist, S1P4 ag)
Cc1ccc(/C=C2\SC(=S)N(CCCC(=O)Nc3cccnc3)C2=O)cc1	HSF1 inhib -60.0 (no result: S1P4 antag, Hsp70 activator, S1P3 antagonist, S1P4 ag)
O=C(NC(=S)Nc1cccc2cccnc12)c1ccccc1	none (no result: S1P3 antagonist)
OCc1c(OCc2cccc(F)c2)ccc2ccccc12	HSF-1 act 62 (no result: S1P4 antag, Hsp70 activator, S1P3 antagonist, S1P4 ag)
O=S(=O)(c1cccc(Br)c1)N1CCN(CCc2ccccc2)CC1	none (no result: S1P4 antag, Hsp70 activator, S1P3 antagonist, S1P4 ag)
COc1ccc(-c2nn(-c3ccccc3)cc2C(N)=O)cc1OC	none (no result: S1P4 antag, Hsp70 activator, S1P3 antagonist, S1P4 ag)
CC(=O)NC12CC3CC(C1)CC(C(=O)Nc1nc4ccc(F)cc4s1)(C3)C2	none (no result: S1P4 antag, Hsp70 activator, S1P3 antagonist, S1P4 ag)
CCCC(=O)Nc1ccc(-c2csc(N/N=C\c3ccncc3)n2)cc1	none (no result: Hsp70 activator)
CCOc1ccc(S(=O)(=O)c2c(C(=O)c3ccccc3)cnc3cc4c(cc23)OCCO4)cc1	HSF-1 act 68.0
CC(C)(C)NC(=O)c1nc2ccccc2s1	none (no result: S1P3 antagonist)
COc1cc(NC(=O)COC(=O)c2ccc(C)c(S(=O)(=O)N3CCCCC3)c2)c(C)cc1[N+](=O)[O-]	HSF-1 act 64
CCOC(=O)c1cnc2ccc(C(=O)OC)cc2c1NCCCN1CCOCC1	HSF1 inhib -82.6 (no result: S1P4 antag, Hsp70 activator, S1P3 antagonist, S1P4 ag)
C=CCNC(=O)CSc1nnc(C(CC)N(C)C)n1C1CCCCC1 (stereo not given)	HSF-1 act 67 (no result: Hsp70 activator)
CCn1cc(C(=O)N2CCn3c(nc4ccccc43)C2)c(=O)c2ccc(C)nc21	S1P3 antagonist 68
N#C/C(=C\c1ccc([N+](=O)[O-])cc1)c1ccccn1	HSF-1 act 73
COc1ccc(OCC(=O)Nc2ccc3c(c2)nc(CCN2CCCC2)n3C)cc1	none (no result: S1P4 antag, Hsp70 activator, S1P3 antagonist, S1P4 ag)
CCC(=O)CCC(=O)c1ccc2ccccc2c1	HSF1 inhib -57.9
O=C1c2ccccc2C(Nc2ccc3c(c2)OCCO3)N1c1ccc(Cl)cn1 (stereo not given)	HSF1 inhib -54.4
Cc1ccc(OCc2ccc(C(=O)Nc3ccc(S(N)(=O)=O)cc3)o2)cc1	none
COCCCNC(=O)c1cn(CCOC)c(=O)c2c1c1ccccc1n2C	none (no result: S1P4 antag, Hsp70 activator, S1P3 antagonist, S1P4 ag)
O=C1c2ccccc2C(Nc2ccc3c(c2)OCCO3)N1c1ccccn1 (stereo not given)	HSF1 inhib -69.5
CC(=O)COc1ccccc1OC(=O)c1ccco1	HSF1 inhib -51.1 (no result: S1P3 antagonist)
Cc1nc(C)c(-c2csc(Nc3ccc(F)cc3)n2)s1	HSF-1 act 65
CN(C)c1nc(OCCNC(=O)COc2ccccc2Cl)nc(N(C)C)n1	none (no result: S1P3 antagonist)
O=C(C1CCCC1)N1CCC(CC2CC(c3cccc(Br)c3)=NO2)(C(=O)NCC2CCCCC2)CC1 (stereo not given)	none (no result: S1P4 antag, Hsp70 activator, S1P3 antagonist, S1P4 ag)
O=C(CCc1ccccc1)NNC(=O)COc1ccc([N+](=O)[O-])cc1	none (no result: S1P4 antag, Hsp70 activator, S1P3 antagonist, S1P4 ag)
OCCN1CCN(c2ncnc3ccc(Br)cc23)CC1	S1P3 antagonist 101.6
Cc1nc([N+](=O)[O-])c(Br)n1CC(=O)c1cccc([N+](=O)[O-])c1	HSF-1 act 102
CCCCN1CC[C@H]2C=CC[C@@H](C(=O)NCCc3ccccc3)[C@H]2C1=O	none (no result: S1P4 antag, Hsp70 activator, S1P3 antagonist, S1P4 ag)
COc1c(OC(C)=O)ccc(/C=C/c2ccc3ccccc3n2)c1[N+](=O)[O-]	HSF-1 act 64.7 (no result: S1P3 antagonist)
O=C1C(=O)N(CC2CCCO2)C(c2ccco2)/C1=C(/O)c1ccc(F)cc1 (stereo not given)	none
CC(=O)Nc1ccc(NC(=O)c2sc(-c3ccccc3)nc2C)cc1	none (no result: S1P4 antag, Hsp70 activator, S1P3 antagonist, S1P4 ag)
COc1ccc(C(=O)Cn2nnc(-c3ccccc3-n3cnnn3)n2)cc1	none
Oc1ccc(/C=N/Nc2ccc(C(F)(F)F)cn2)cc1	HSF-1 act 86
CCOc1ccc(NC(=O)c2ccc3c(=O)n(-c4ccc(OC)cc4OC)c(=S)[nH]c3c2)cc1	HSF1 inhib -81 (no result: S1P4 antag, Hsp70 activator, S1P3 antagonist, S1P4 ag)
COc1ccc(OC)c(NC(=O)CSc2nc(C)cs2)c1	none
CCOC(=O)CN1C(=O)/C(=C/c2cccc(Br)c2)Oc2ccccc21	none (no result: S1P4 antag, Hsp70 activator, S1P3 antagonist, S1P4 ag)
O=C(O)CCc1n[nH]c(=S)[nH]c1=O	none
